The target in assay [1] is Cellular tumor antigen p53 (Homo sapiens) (UniProt P04637). Nature of the assay: Primary qHTS for small molecule compounds that upregulate eGFP-tagged delta133p53alpha (in N-terminal) cells. (AID 2060322). Also: nearly all actives have a fitted effect of over 75% in size. Also: potency is read from the fitted curve at half-maximal effect. As to activation: series mostly up to about 56 µM. As to conditions: NCI-H358 eGFP-delta133p53alpha fluorescence, 24 h; activation: hits give high values. Put shortly:
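NCI-H358 cells pre-induced 24 h with 10 ng/ml doxycycline to express N-terminal eGFP-delta133p53alpha, then dosed 24 h at 37C without doxycycline; fixed, Hoechst-stained, GFP intensity by laser scanning cytometry, normalized to DMSO (0%) and 57.5 uM 5-azacytidine (100%).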

Assay [2] deals with Retinaldehyde dehydrogenase 3 (Homo sapiens) (UniProt P47895). Nature of the assay: qHTS for Inhibitors of the Aldehyde Dehydrogenase Family (ALDH1A3) Primary screen (AID 2061315).

Several values for one entry are separate records, joined by “and”; a condition that tells them apart may be missing. Identical values can stand only once. Results filed as inconclusive are left out. Where a call stands in place of a potency, no number is given. Unmarked numbers belong to inactive results. Activity calls are given as the source filed them. Calls follow the shape of the dose curve; as a rule, active = well fitted curve in the direction sought with a large enough effect; inconclusive = small, poorly fitted or top-dose-only effect, or another doubt; inactive = no such curve, though single readings can be large; an effect the other way counts as inactive or inconclusive.

Sequence of Cellular tumor antigen p53 (Homo sapiens) (P04637 whole entry, looked up): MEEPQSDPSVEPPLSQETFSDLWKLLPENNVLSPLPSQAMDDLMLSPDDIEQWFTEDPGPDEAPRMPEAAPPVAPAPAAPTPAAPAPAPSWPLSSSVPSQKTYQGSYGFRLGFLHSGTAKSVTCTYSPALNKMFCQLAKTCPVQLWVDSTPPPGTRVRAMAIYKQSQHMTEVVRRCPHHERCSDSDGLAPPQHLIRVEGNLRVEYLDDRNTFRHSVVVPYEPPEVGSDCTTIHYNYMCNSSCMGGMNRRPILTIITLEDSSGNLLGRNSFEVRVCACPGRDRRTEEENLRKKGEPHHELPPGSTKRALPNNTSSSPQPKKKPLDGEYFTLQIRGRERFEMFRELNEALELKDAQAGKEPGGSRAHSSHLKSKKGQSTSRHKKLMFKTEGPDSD

As to `O=C(O)[C@H](Cc1ccc(Nc2nccc3ccncc23)cc1)NC1=C(Br)C(=O)C12CCCCC2`, the activation in assay [1] is -6.21%. For the same compound, the Potency entry in assay [2] was “inactive”.

As to `CC[C@H](C)/C=C(C)/C=C/C(=O)Cc1cc(O)c(C)c(O)c1C=O`, the activation in assay [1] was 7.63%. For the same compound, the Potency result in assay [2] is “inactive”.

Turning to `CC(=O)Oc1cc2c(s1)CCN([C@H](C(=O)C1CC1)c1ccccc1F)C2`, the activation in assay [1] is 0.477%. The Potency result in assay [2] was “inactive”.

For the compound `CCCc1cc2c(N3CCN(C4=NCC(C)(C)S4)CC3)ncnc2s1`, the activation in assay [1] is -16.2%. Besides, in assay [2], the Potency result was “inactive”.

As for `C#Cc1cccc(Nc2nc3cc(C(=O)O)ccc3c3cncnc23)c1`, in assay [1], the activation was 8.04%. Besides, the Potency entry in assay [2] is “inactive”.

On to `CCC/C=C/C=C/C1CC(O)C(O)C(=O)C1CO` (configuration not stated), for which the activation in assay [1] is -17.6%. For the same compound, in assay [2], the Potency entry is “inactive”.

As to `CC1=C2C[C@@]3(C)C(CCC[C@@H]3C)C(O)C2OC1=O` (some centres not stated), the activation in assay [1] was -15.3%. For the same compound, the Potency entry in assay [2] is “inactive”.

As to `COc1cc(CCc2ccc(OCC=C(C)C)cc2)cc(OC)c1OC`, the activation in assay [1] is -17.6%. In assay [2], the Potency entry is “inactive”.

`CO[C@@H](Cc1ccc(OCCc2nc(-c3ccccc3)oc2C)c2ccsc12)C(=O)O`: the activation in assay [1] was -6.25%. Besides, the Potency entry in assay [2] was “inactive”.

`COc1ccc(OC)c(C2C(C#N)=C(N)Oc3n[nH]c(-c4ccc5ccccc5c4)c32)c1` (configuration not stated): the activation in assay [1] is -0.333%. Also, in assay [2], the Potency entry was “inactive”.

For the compound `O=C(NCc1cccs1)c1cc2nc(-c3ccco3)cc(C(F)(F)Cl)n2n1`, in assay [1], the activation was 0.477%. Besides, the Potency result in assay [2] was “inactive”.

For the compound `CCc1c[nH]c2ncnc(N3CC[C@](N)(CNC(=O)c4ccc(F)cc4F)C3)c12`, the activation in assay [1] is 22.3%. In assay [2], the Potency entry is “inactive”.

Regarding `C/C(=C\CCC1(C)C2CCC(C2)C1(C)O)C(=O)O` (configuration not stated), in assay [1], the activation was -13.7%. Besides, in assay [2], the Potency result was “inactive”.

For the compound `CC(C)=C/C=C\[C@H](C)[C@H]1CC[C@]2(C)C[C@@H]3C(C)=CC(=O)C3/C(CO)=C\C[C@@H]12` (some centres not stated), the activation in assay [1] is -9.92%. In addition, in assay [2], the Potency result was “inactive”.

On to `C=C1C(O)C(O)C2(CC3C(C)=CCC4C(C)(C(=O)O)CCCC34C)OC2C1O` (configuration not stated), for which the activation in assay [1] was -22.1%. For the same compound, the Potency entry in assay [2] is “inactive”.

In the case of `C[C@@H]1O[C@@H](O[C@H]2[C@H](O[C@H]3[C@H](O[C@H]4CC[C@@]5(C)C(CC[C@]6(C)C5CC=C5[C@@H]7CC(C)(C)CC(=O)[C@]7(C)CC[C@]56C)[C@@]4(C)CO)O[C@H](C(=O)O)[C@@H](O)[C@@H]3O)O[C@H](CO)[C@H](O)[C@@H]2O)[C@H](O)[C@H](O)[C@H]1O` (some centres not stated), in assay [1], the activation is -17%. In addition, the Potency result in assay [2] was “inactive”.

Consider `C[C@@H]1C[C@@H]2O[C@H]2/C=C\C=C\C(=O)Cc2c(Cl)c(O)cc(O)c2C(=O)O1`, for which, in assay [1], the Potency was 14.8 µM (active). Also, the Potency entry in assay [2] was “inactive”.

On to `CC1OC2OC(=O)C3(C)CC4C5(CO5)C5=CC(=O)OC(C)(C)C5=CC(=O)C4(C)C(C1=O)C23` (configuration not stated), for which the activation in assay [1] is 12.2%. For the same compound, the Potency entry in assay [2] was “inactive”.

In the case of `COc1cccc(OC)c1-c1cc(C(=O)N[C@@H](CC(C)C)C(=O)O)nn1-c1ccnc2cc(Cl)ccc12`, in assay [1], the activation is 15.8%. Moreover, the Potency entry in assay [2] was “inactive”.

Turning to `COCCCNCC1COc2ccccc2O1` (configuration not stated), the activation in assay [1] is -6.68%. Moreover, the Potency result in assay [2] is “inactive”.

Turning to `CCC(C)/C=C(C)/C=C/C(=O)C1CCC(O)C(C)(O)C1=O` (configuration not stated), the activation in assay [1] is 14.5%. Moreover, the Potency result in assay [2] is “inactive”.

On to `CC1CC(O)/C=C/C(O)C(O)CC(=O)Cc2c(Cl)c(O)cc(O)c2C(=O)O1` (configuration not stated), for which, in assay [1], the activation is 4.58%. Further, the Potency entry in assay [2] was “inactive”.

`COc1ccc(OC)c(-c2ccc(NC(=O)c3ccncc3F)cc2)c1`: in assay [1], the activation is -5.73%. Also, in assay [2], the Potency entry is “inactive”.

Turning to `CC(=O)OC1/C(C)=C/C(=O)C(OC(C)=O)C(C)(C)/C=C/C(C)C(=O)C2(OC(C)=O)CC(C)C(OC(=O)c3ccccc3)C12` (configuration not stated), the activation in assay [1] was -10.7%. Further, in assay [2], the Potency result is “inactive”.

As for `COc1ccc(-n2[nH]c(=O)c3[nH]c4cc(Cl)ccc4c(=O)c3c2=O)c(C)c1`, the activation in assay [1] was 9%. Also, the Potency result in assay [2] is “inactive”.

On to `COc1ccc([C@@]2(O)c3c(ccc4c3OC(C)(CCC=C(C)C)C=C4)NC(=O)[C@@H]2OC)cc1` (some centres not stated), for which the activation in assay [1] was -6.87%. Further, the Potency result in assay [2] was “inactive”.

Regarding `Cc1c2cc(c(C(=O)O)c1C)OC1OC(C(O)C(O)C1O)C(O)C(O)C1OC(O2)C(O)C(O)C1O` (configuration not stated), the activation in assay [1] is -5.34%. The Potency entry in assay [2] is “inactive”.

For the compound `C/C=C/CCC1Cc2cc(O)c(CCCC)c(O)c2C(=O)O1` (configuration not stated), in assay [1], the activation is -16%. Also, in assay [2], the Potency result was “inactive”.

With `CN1C(CCl)Nc2cc(Cl)c(S(N)(=O)=O)cc2S1(=O)=O` (configuration not stated), the activation in assay [1] is -11.7% and -7.64%. Further, the Potency result in assay [2] is “inactive”.

Regarding `COc1ccc(C2(O)c3c(ccc4c3OC(C)(CCC=C(C)C)C=C4)NC(=O)C2OC)cc1` (configuration not stated), in assay [1], the activation is -4.58%. The Potency result in assay [2] is “inactive”.

As for `C=C/C=C/[C@@H]1OC[C@H](/C=C/C=C/C)[C@H]1O`, the activation in assay [1] was -11.5%. In addition, the Potency entry in assay [2] is “inactive”.

Take `CCCn1cnc2c(NCc3ccccc3)nc(N[C@H](CC)CO)nc21`: in assay [1], the activation was 2.33%. For the same compound, the Potency entry in assay [2] is “inactive”.

Consider `C/C=C/C=C/C(O)=C1\C(=O)[C@]2(C)C3C(C(=O)CC/C=C/C)=C(O)C4(C)C1[C@]1(C)O[C@@]4(O)[C@@]3(C)O[C@@]12O`, for which the activation in assay [1] was 1.53%. Further, the Potency result in assay [2] was “inactive”.

On to `C=C(COC(=O)CC(C)C)C1Cc2cc(C(C)=O)ccc2O1` (configuration not stated), for which, in assay [1], the activation was -15.2%. Also, the Potency result in assay [2] is “inactive”.

On to `CC(=O)OC[C@@]12C(=O)C[C@@H](C)[C@]3(C[C@@H](c4ccoc4)O[C@H]3OC(C)=O)[C@H]1CCC[C@]21CO1`, for which the activation in assay [1] was 11.5%. The Potency result in assay [2] is “inactive”.

For the compound `O=C(Cc1c(F)cccc1F)Nc1cc(OCc2ccc(Cl)cc2)ccn1`, the activation in assay [1] was 15.7%. The Potency entry in assay [2] is “inactive”.

As to `CC[C@]1(O)C[C@@H]2CN(CCc3c([nH]c4ccccc34)[C@@](C(=O)OC)(c3cc4c(cc3OC)N(C)[C@H]3[C@@](O)(C(=O)OC)[C@H](OC(C)=O)[C@]5(CC)C=CCN6CC[C@]43[C@@H]65)C2)C1`, the activation in assay [1] was -35.1%. The Potency entry in assay [2] was “inactive”.

As to `COc1cc(/C=C/C(=O)NCCn2c(C(F)(F)F)cc3ccccc32)cc(OC)c1OC`, the activation in assay [1] is -3.67%. Moreover, the Potency result in assay [2] is “inactive”.

Turning to `C=CC(=O)Nc1ccc(CN2C(=O)N(c3cc(OC)cc(OC)c3)Cc3cnc(Nc4ccc(N5CCN(C)CC5)cc4)nc32)cc1`, in assay [1], the Potency was 13.5 µM (active). Moreover, the Potency entry in assay [2] was “inactive”.

Turning to `O=C(O)c1cc2cccc([N+](=O)[O-])c2[nH]1`, the activation in assay [1] is 10.3%. In addition, in assay [2], the Potency result is “inactive”.

As to `COc1ccccc1NC(=O)Nc1ccc2ccccc2c1`, the activation in assay [1] is -9%. The Potency entry in assay [2] is “inactive”.
